HSF1 inh: HSF1 inhibition | AID 2098 | NIH3T3-HGL HSE-luciferase, MG132-induced, luminescence 8 h; hits give low values | hit rate 0.77% among 300,000 | activity change, negative = inhibition, % at 7.5 µM (by protocol);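 active means more than half of replicate wells show activity change below -50%, luminescence cut by over half; inconclusive means some wells, but at most half, below -50%; inactive means no replicate well below -50%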;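 further: luciferase reports HSF-1 transcriptional activity via heat shock element; 0% = median of DMSO wells and -100% = zero luminescence signal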
TLR4 MyD88 comp: TLR4-MyD88 interaction inhibition in cells. O00206+Q99836. HeLa CL3-4 TLR4/MyD88 BLA complementation, FRET ratio. inhibition, % at 8.4 µM. hit rate 0.18% among 200,000; in the data active means inhibition above about 25%;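 further: 0% = vehicle and 100% = reference inhibitor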
NOD2-RIPK2 inh: blocks binding of human NOD2 to RIPK2; O43353; CHO BLA complementation NOD2-RIPK2, CCF4 ratio; inhibition, % at 4.98 µM; hit rate 0.38% among 360,000; AID 624267; in the data active means inhibition above about 21%;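 further: 0% = vehicle only and 100% = reference blocker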
TLR9-MyD88 inh: TLR9-MyD88 interaction inhibition; Q9NR96+Q99836; CHO BLA complementation TLR9-MyD88, CCF4 FRET ratio; inhibition, % at 4.98 µM; hit rate 0.21% among 340,000;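 active means inhibition above the mean over all tested compounds plus 3 SD, cut at about 21% in these data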;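 further: 0% = DMSO only wells and 100% = clavulanate BLA inhibitor control wells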
HSF1 activator: increases HSF-1 driven luciferase reporter signal; activation, % at 9 µM; NIH3T3-HGL HSF-1 luciferase reporter, MG132, 8 h; 100% = twice DMSO control signal; hit rate 1.7% among 300,000; AID 504408;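 active means mean replicate activation of at least 50% with a set share of replicates each reaching 50%; inconclusive means only one of those two conditions met; inactive means mean below 50% and too few replicates reaching it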;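 further: 0% = median of the neutral control wells and 100% = twice that signal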
* marks the source's active call; other numbers are inactive results; u = inconclusive; x = no result shown. Shown are actives, neighbours in structure and some others; about 2.4% of the full set was active somewhere.

SMILES	HSF1 inh	TLR4 MyD88 comp	NOD2-RIPK2 inh	TLR9-MyD88 inh	HSF1 activator
CC(=O)Nc1cccc(NC(=O)CSc2ncc(C(=O)Nc3ccc(F)cc3)c(=O)n2C)c1	4	x	10	2	-15
O=C(OCC(=O)N1CCN(C(=O)c2ccco2)CC1)c1cc(F)c(F)cc1Cl	x	x	-5	-1	x
COc1ccc(C2=NN3C(C2)c2ccccc2OC3c2cccs2)cc1 (stereo not drawn)	17	2	1	0	63*
Cc1nn(CC(=O)N(C)C)c(C)c1S(=O)(=O)N1CCOCC1	x	x	-4	-4	x
Oc1ccc2ccccc2c1CN1CCN(C/C=C/c2ccccc2)CC1	128	x	6	0	185*
COc1ccc(C(NC(=O)c2c(F)c(F)c(F)c(F)c2F)c2ccccc2)cc1 (stereo not drawn)	41	-3	16	-7	53*
c1ccc(C[C@H]2CN=C(Nc3ccccc3)N2CC2CCCC2)cc1	x	x	9	x	x
C/C=C/c1ccc(OCC(=O)O)c(OC)c1	-3	x	-13	-12	2
Cc1cc2oc3c(c(=O)c2cc1C)C(c1ccc(C(C)C)cc1)N(CCCN1CCOCC1)C3=O (stereo not drawn)	33	-4	0	-12	58*
COc1ccc(/C=C2\Oc3cc(OC(=O)N4CCOCC4)ccc3C2=O)cc1	6	x	-2	5	2
CC[C@]12c3[nH]c4ccc(OC)cc4c3CCN1C(=O)C(CC(=O)NCCCOC)C[C@@H]2C(=O)N1CCN(C(=O)c2ccco2)CC1 (stereo partly drawn)	x	x	-2	-6	x
Cc1cc(N2CCN(c3ccc(F)cc3)CC2)nc2cc(O)ccc12	-55*	3	4	2	-64
Cc1csc(NC(=O)C(Cc2ccccc2)n2cccc2)n1 (stereo not drawn)	-14	-17	-6	14	2
COCCNC(=O)C1(C)CCN(Cc2csc(-c3ccc(Cl)cc3)n2)C1 (stereo not drawn)	x	x	-1	x	x
O=C1C2CC=CCC2C(=O)N1c1ccc(NCCc2ccccc2F)c([N+](=O)[O-])c1 (stereo not drawn)	37	-5	-5	-6	64*
N#Cc1ccc2c(c1)nnn2-c1ccccc1	5	x	-15	x	0
CCN(CC)c1ccc(C(=O)NNC(=O)c2cccn2C)cc1	18	x	-2	-5	55*
O=c1ccc(-c2ccc(S(=O)(=O)NCC3CCN(Cc4ccccc4F)CC3)s2)n[nH]1	2	x	-1	8	24
C[C@@H]1O[C@@H](O[C@H]2[C@H](Oc3cc(O)c4c(c3)OC(c3ccc(O)cc3)CC4=O)O[C@H](CO)[C@@H](O)[C@@H]2O)[C@H](O)[C@H](O)[C@H]1O (stereo partly drawn)	4	x	-10	-8	21
Cc1ccc(S(=O)(=O)N2CC(O)C[C@H]2C(=O)OCC(=O)Nc2ccc(N3CCCCC3)cc2)cc1C (stereo partly drawn)	-8	x	-2	-17	12
O=C(CCl)Nc1cc(SCC(O)CO)cc([N+](=O)[O-])c1 (stereo not drawn)	-71*	4	-8	0	-73
O=C(Nc1nc2cc3c(cc2s1)OCCO3)c1ccc([N+](=O)[O-])o1	92	x	0	-4	104*
O=c1[nH]n(CC2COC3(CCCCC3)O2)c(=O)c2ccccc12 (stereo not drawn)	39	4	-6	-16	63*
COc1ccc(/C(N)=N/OC(=O)CCc2ccccc2)cc1	34	-4	-11	9	55*
CC(NC(=O)CN1C(=O)NC2(CCCCCC2)C1=O)c1ccccc1Cl (stereo not drawn)	x	x	-2	6	x
SMILES	HSF1 inh	TLR4 MyD88 comp	NOD2-RIPK2 inh	TLR9-MyD88 inh	HSF1 activator
Cc1cc(C)n(CC(=O)Nc2ccc(N3CCOCC3)c(Cl)c2)c(=O)c1C#N	-8	x	3	2	-13
CCn1c(C)nc2cc(C(=O)NNC(=S)Nc3ccc(Cl)cc3)ccc21	9	x	-3	0	3
COc1cc(C(=O)Oc2ccccc2/C=N/NC(=O)c2ccc(C)cc2)cc(OC)c1OC	32	2	-12	-11	66*
Cn1cc(C(=O)NS(=O)(=O)Nc2ccc(Br)cn2)c2ccccc21	9	x	-11	-3	6
C#CCn1c(=NC(=O)c2ccc(S(=O)(=O)N3CCCc4ccccc43)cc2)sc2cc(S(N)(=O)=O)ccc21	6	-20	1	-10	53*
CCNC(=O)CNC(=O)c1nn(Cc2ccccc2)c(=O)c2ccccc12	-71*	x	7	-7	-76
CN(C)C(=S)SCC(=O)Nc1ccc(Cl)cc1Cl	28	6	3	-8	61*
Cc1cccc(C)c1-n1c(C)cc(/C=C2\NC(=O)NC2=O)c1C	-52*	1	1	-4	-62
Cn1c(CCN2CCCCC2)nc2cc(NC(=O)Nc3ccccc3)ccc21	59	-2	-11	-1	58*
CC(C)(C)c1ccc(OCc2ccc(C(=O)NCc3cccnc3)o2)cc1	57	7	1	0	112*
CCN(C(=O)COC(=O)Cn1c(=O)oc2ccccc21)c1c(N)n(Cc2ccccc2)c(=O)[nH]c1=O	x	x	-3	-2	x
C=CCN1C=CC(=O)[C@@H](OC(=O)Nc2ccc(Br)cc2)[C@H]1c1ccccc1Br	x	x	0	9	x
CC(/C=C/c1ccco1)=N/NC(=O)c1ccccc1Cl	27	11	4	3	u
Cc1ccc(S(=O)(=O)N(C)C)cc1NC(=S)NC(C)CCC(C)C (stereo not drawn)	10	0	-5	-6	38
COc1ccccc1C(=O)Nc1nc2cc3c(cc2s1)OCO3	27	x	-7	-25	54*
Cc1nc2ccccc2nc(=O)c1NNc1ccccc1	19	1	0	0	65*
CC1CCC2(CC1)NC(=O)N(NC(=O)c1ccc(OC(C)C)cc1)C2=O (stereo not drawn)	x	x	-4	-2	x
Cc1ccc(O)c(NC(=O)c2noc(C(C)C)c2[N+](=O)[O-])c1	55	-10	1	-7	73*
C=CC[N@@+]12CC[C@]34c5ccccc5N5/C=C6\C7N(/C=C(\C53)[C@@H](C[C@@H]41)/C(=C/CO)C2)c1ccccc1[C@@]71CC[N@@+]2(CC=C)C/C(=C\CO)[C@@H]6C[C@@H]12 (stereo partly drawn)	x	x	-11	6	x
O=C(NC1CCCC1)C(c1ccncc1)N(CCCN1CCOCC1)C(=O)c1ccc(-c2ccccc2)[nH]1 (stereo not drawn)	22	11	5	1	29
O=C1/C(=C/c2ccco2)CCc2ccccc21	5	-7	-5	4	17
CCCCC(=O)Nc1ccc(C(=O)Nc2ccc(S(=O)(=O)Nc3nccc(C)n3)cc2)cc1	-64*	7	-1	-10	-72
Cc1ccc(O)c(-c2cc(-c3cccc(F)c3)n[nH]2)c1	57	-3	6	-3	u
CCOC(=O)CC(NC(=O)CCS(=O)(=O)c1ccc2c(c1)n(C)c(=O)c(=O)n2C)c1ccc(C)cc1 (stereo not drawn)	-6	x	-1	-3	-2
CCc1cc(C=NC2CCCCC2)c(O)s1	-56*	10	-2	12	-63
SMILES	HSF1 inh	TLR4 MyD88 comp	NOD2-RIPK2 inh	TLR9-MyD88 inh	HSF1 activator
CCN1CCc2c(sc(NC(=O)c3ccc(S(=O)(=O)N4CCCCCC4)cc3)c2C(=O)NC)C1	-4	x	-5	-11	6
CCOC(=O)c1ccc2nc(Nc3nc4ccc(F)cc4s3)sc2c1	-80*	4	-7	-10	-82
COC(=O)C1=C(C)NC(=S)NC1c1ccc(-c2cccc(Cl)c2)o1 (stereo not drawn)	44	2	4	-9	72*
C/C(CC(=O)Nc1ccc(N(C)C)cc1)=N\NC(=O)c1ccc(Cl)cc1	33	x	-6	-12	83*
Cc1nc(NC(=O)CSc2nnc(C3CC3)n2N)c(Cl)cc1Cl	x	x	-12	2	x
CN(CC(=O)N/N=C/c1ccc(F)cc1)S(=O)(=O)c1ccccc1	x	x	0	13	x

Compound activity from PubChem.
